High-throughput results from PubChem BioAssay.
TDP1 inh: qHTS Assay for Inhibitors of Tyrosyl-DNA Phosphodiesterase (TDP1); recombinant TDP1, AlphaScreen DNA substrate cleavage; Potency, µM (top dose mostly 130 µM), usual class: inhibitors; 350,000 compounds, 0.28% hits; AID 485290, 2010; further: nearly all actives have a fitted effect of over 40% in size
Target sequence (Q9NUW8 whole entry, looked up): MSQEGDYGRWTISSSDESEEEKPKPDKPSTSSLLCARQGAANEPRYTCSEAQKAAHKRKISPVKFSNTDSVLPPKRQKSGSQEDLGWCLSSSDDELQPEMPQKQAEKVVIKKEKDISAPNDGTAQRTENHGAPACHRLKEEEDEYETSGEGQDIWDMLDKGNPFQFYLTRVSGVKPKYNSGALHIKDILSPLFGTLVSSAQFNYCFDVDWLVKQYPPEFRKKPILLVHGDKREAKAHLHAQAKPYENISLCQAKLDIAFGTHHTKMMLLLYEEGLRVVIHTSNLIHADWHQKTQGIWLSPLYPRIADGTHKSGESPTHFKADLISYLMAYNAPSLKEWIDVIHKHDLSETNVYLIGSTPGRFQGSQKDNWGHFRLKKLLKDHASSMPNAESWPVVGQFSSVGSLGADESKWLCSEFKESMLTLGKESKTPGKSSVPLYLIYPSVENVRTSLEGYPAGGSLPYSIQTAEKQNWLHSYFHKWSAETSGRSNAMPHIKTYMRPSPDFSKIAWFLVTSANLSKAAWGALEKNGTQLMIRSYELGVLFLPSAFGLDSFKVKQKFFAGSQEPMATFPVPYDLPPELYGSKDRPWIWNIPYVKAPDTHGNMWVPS
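Compounds were preincubated with Tdp1 (1 nM final) for 15 min at room temperature before substrate (15 nM final) started a 5 min reaction; beads (10 ug/ml final) were then added for 10 min before AlphaScreen detection.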
RORgamma inh: qHTS for inhibitors of ROR gamma transcriptional activity; Nuclear receptor ROR-gamma (Mus musculus), P51450; Drosophila S2 Gal4-RORgamma UAS-luciferase reporter, 20 h; Potency, µM (series often up to 53.6 µM), hits mostly inhibitors; 310,000 compounds, 5.4% hits; further: nearly all actives have a fitted effect of over 60% in size
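Luciferase reporter read in Schneider cells carrying Gal4-RORγ (mouse) and UAS-Photinus luciferase; cells given compound 1 h before 700 uM copper sulfate induction, then incubated 20 h at ambient temperature.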
VP16 counter: VP16 counterscreen qHTS for inhibitors of ROR gamma transcriptional activity | Potency, µM (top dose mostly 53.6 µM), most hits filed as inhibitors | Drosophila S2 Gal4-VP16 UAS-luciferase, luminescence, 20 h | AID 2546, 2010 | 310,000 compounds, 3.5% hits;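 further: Gal4-VP16 expression switched on by copper sulfate through the metallothionein promoter; nearly all actives have a fitted effect of over 50% in size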
TDP1 cell noCPT: qHTS for Inhibitors of human tyrosyl-DNA phosphodiesterase 1 (TDP1): qHTS in cells in absence of CPT; Potency, µM (highest dose often 46.2 µM), usual class: inhibitors; 420,000 compounds, 15% hits; DT40 Tdp1-/- hTDP1 cells, no CPT, ATP luminescence, 48 h; further: nearly all actives have a fitted effect of over 55% in size
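No-CPT arm: Tdp1-/-;hTDP1 DT40 cells (400/well) plus compounds, incubated ≥48 hr at 37 °C. Readout CellTiter-Glo luminescence.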
TDP1 cell CPT: qHTS for Inhibitors of human tyrosyl-DNA phosphodiesterase 1 (TDP1): qHTS in cells in presence of CPT; chicken DT40 Tdp1-/-;hTDP1 cells + 20 nM CPT, ATP luminescence, 48 h; Potency, µM (series often up to 46.2 µM), usual class: inhibitors; 420,000 compounds, 12% hits; further: nearly all actives have a fitted effect of over 55% in size
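Chicken DT40 Tdp1-/- cells stably complemented with human TDP1 were seeded at 400 cells/well in medium containing 20 nM camptothecin, exposed to pin-transferred compounds, and grown at 37 °C for at least 48 hr. Viability was read as ATP luminescence.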
Numbers stand for hits; i = inactive; ? = inconclusive; nt = no result given; [ ] = dose if it differs, or a comment. Hits are enriched below; roughly 19% of the tested compounds scored in any of these assays. The call rests on the fitted dose curve; in most records, active means well fitted curve in the direction sought with a large enough effect; inconclusive means small, poorly fitted or top-dose-only effect, or another doubt; inactive means no such curve, though single readings can be large; an effect the other way counts as inactive or inconclusive.

SMILES | TDP1 inh | RORgamma inh | VP16 counter | TDP1 cell noCPT | TDP1 cell CPT
O=C(Cn1c(=O)nc(-c2ccccc2)c2ccccc21)NCc1ccc(F)cc1 | i | nt | nt | i | i
Cc1noc(C)c1C(=O)N1CCc2ccccc21 | i | i | i | i | i
CCOC(=O)c1ccc(NC(=O)CSc2nncn2-c2cccnc2)cc1 | i | i | i | i | i
Cc1ccccc1-c1cc2nc(Nc3ccc(F)cc3)n(C)c(=O)c2s1 | nt | nt | nt | 23.1µM | ?
CCO[C@H]1OC(C(=O)O)=C[C@@H](c2cn(C(C)=O)c3ccccc23)[C@@H]1CCCO | nt | nt | nt | i | i
CCc1ccc(S(=O)(=O)Nc2ccc(O)c3ccccc23)cc1 | nt | i | i | 6.5µM | 6.5µM
O=C(O)[C@@H]1CCCNC1 | i[21 µM] | i | i | nt | nt
CCC1Nc2ncnc(N3CCOCC3)c2N(Cc2ccc(OC)cc2)C1=O (centres undefined) | i | nt | nt | ? | ?
Cc1ccc(S(=O)(=O)c2cc3c(=O)n4ccccc4nc3n(CCc3ccccc3)c2=N)cc1 | nt | i | i | 16µM | ?
Cc1cccc2c1-c1sc(C(=O)Nc3cccc([N+](=O)[O-])c3C)cc1CO2 | i | i | ? | 23µM | ?
CC(C)(C)c1cn(-c2ccccc2)c(=S)[nH]1 | i | 7.1µM | 7.9µM | i | i
COc1cc(NC(=O)Nc2cccc(Cl)c2)c(OC)cc1NC(=O)CN1CCCCC1 | i | i[0.365 µM] | nt | ? | 16µM
COCCn1c(SCC(=O)Nc2cccc(OC)c2)nc2c(oc3ccccc32)c1=O | i | i | i | 7.31µM | 5.8µM
COc1cc(C(=O)NCCN2C(=O)S/C(=C\c3ccc(F)cc3)C2=O)ccc1OCC(=O)N1CCOCC1 | i | i | i | 15µM | 16µM
OC1(c2ccc3c(c2)OCO3)CCN(Cc2ccccn2)CC1 | i | i | i | i | i
S=C(NCc1ccco1)N1CCN(c2nc(-c3ccc(Cl)cc3)cs2)CC1 | i | 11µM | ? | ? | ?
S=C(NCc1cccnc1)Nc1ccc(Cl)cc1 | i | i | i | i | i
Cc1ccc(CNCC(O)(c2ccccc2)c2ccccc2)cc1 | nt | ? | i | 21µM | ?
CCCCCCCCCC[n+]1cccc(C(=O)N(CC)CC)c1 | i | i | i | 2.9µM | 8.2µM
Cn1cccc1CNC(=S)Nc1ccccc1Cl | i | 6.3µM | i | i | i
O=C1CN(C(=O)CSc2nnc3ccccn23)c2ccccc2N1 | i | i | i | i | i
COc1ccc(C)cc1S(=O)(=O)N1CCN(C/C=C/c2ccccc2)CC1 | i | nt | nt | 15µM | ?
COc1ccccc1CC(=O)N1CCN(c2ccc([N+](=O)[O-])cc2)CC1 | i | i | i | 9.2µM | 15µM
O=C(NN1C(=O)C2C3C=CC(C3)C2C1=O)C(O)c1ccccc1 (centres undefined) | i | i | i | i | i
COc1ccc(NC(=O)OCCN2CCN(Cc3ccccc3)CCC2=O)cc1 | i | ? | i | i | i
SMILES | TDP1 inh | RORgamma inh | VP16 counter | TDP1 cell noCPT | TDP1 cell CPT
O/N=C(\Cc1cscn1)c1ccc(O)cc1O | i | i | i | i | i
CN(Cc1ccc(F)cc1)Cc1nc(-c2ccccc2)no1 | i | i | i | i | i
CC12CC3CC1C(C(=O)O2)C3C(=O)O (centres undefined) | nt | nt | nt | i | i
Cc1ccc(Cn2c(N)nc3ccccc32)cc1 | nt | ? | ? | 9.2µM | 18.4µM
C[C@@H]1CN([C@@H](C)CO)C(=O)CCCn2nncc2CO[C@H]1CN(C)Cc1ccccc1 | nt | nt | nt | i | i
CCN(Cc1ccccc1)C(=O)Cn1c(=O)cc(C)c2c(C)nn(-c3cccc(F)c3)c21 | i | nt | nt | 20.6µM | 18.4µM
C(=C1/CCCC2=C1Nc1ncnn1C2c1ccccc1)/c1ccccc1 (centres undefined) | i | 2.8µM | 4µM | nt | nt
O=C1CCC(C(=O)OCC(=O)N2N=C3/C(=C/c4ccccc4)CCCC3C2c2ccccc2)N1 (centres undefined) | i | i | i | 23.1µM | ?
CC(C)NCCOc1cccc(Br)c1 | i | i | i | i | i
CC[C@]12c3[nH]c4cc(-c5ccco5)ccc4c3CCN1C(=O)[C@@H](CC(=O)NCC13CC4CC(CC(C4)C1)C3)C[C@@H]2C(=O)N1CCN(C(=O)c2ccco2)CC1 | i | nt | nt | 20.6µM | 9.2µM
O=C(NCc1ccco1)c1cc([N+](=O)[O-])ccc1N1CCCCC1 | i | i | ? | ? | 16µM
O=C(CSc1nc2ccccc2s1)Nc1ccc(Cl)c(S(=O)(=O)N2CCOCC2)c1 | i | ? | ? | ? | 23µM
Cc1c(CC(=O)NCCc2ccc(Cl)cc2)c(=O)oc2c(C)c3occ(C(C)(C)C)c3cc12 | i | nt | nt | 21µM | ?
COc1ccc(Cl)cc1NC(=O)c1cn(C2CCCCC2)c(=O)c2c1c1ccccc1n2C | i | nt | nt | ? | ?
COc1ccc(OC)c(NC(=O)CSC2=Nc3ccccc3C3=NC(CC(=O)NCc4ccc5c(c4)OCO5)C(=O)N23)c1 (centres undefined) | i | nt | nt | 23.1µM | ?
NC(=O)c1cccc2c1C(=O)N(C1CCCCC1)C2 | i | i | i | i | ?
Cc1ccc2c(=O)cc(C(=O)NC3CCS(=O)(=O)C3)oc2c1 (centres undefined) | i | i | i | i | i
CCc1ccc(OCC(=O)NC(NC(=S)Nc2ccccc2C)C(Cl)(Cl)Cl)cc1 (centres undefined) | i | 6.3µM | 5µM | ? | ?
Cc1sc2ncnc(N3CCC(C(=O)N(C)CC(=O)Nc4ccccc4Cl)CC3)c2c1C | i | nt | nt | 23µM | 16µM
CN1N=C(C(=O)N2CCCC(Nc3ccc(F)c(F)c3)C2)CCC1=O (centres undefined) | i | i | i | i | i
O=[N+]([O-])c1ccc2c(c1)/C(=N\O)c1ccccc1-2 | nt | i | i | ? | ?
Cc1ccc(NC(=O)CC2Sc3ccc(C(F)(F)F)cc3NC2=O)cc1 (centres undefined) | i | nt | nt | i | i
CC(C)(C)NC(=O)C(c1cccs1)N(C(=O)c1csnn1)c1cccc(F)c1 (centres undefined) | i | i | i | i | i
